Experiments:
Assay in all cases: PBM binding z-score (relative to random genomic background probes); higher = stronger binding; sequences stand for … in GC…GCGATTGACAGCGTAGAATGAAGG
[1] = tested on: FXR:RXRa (NR concentration 270 nM, RXRa partner concentration 90 nM)
In short: (§1)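 Probes were double-stranded and carried 34-nt variable regions with direct-repeat seeds, single-nucleotide variants, half-site ablations and random human genomic background sequences, printed on custom Agilent 4×180K protein-binding microarrays. Arrays were incubated 1 h with ligand-free nuclear receptor dimers in PBS pH 7.4, 2% milk, 0.02% Triton X-100, 1 mM DTT, 0.2 mg/mL BSA and 0.4 mg/ml salmon testes DNA. Antibodies against each partner (one per run) detected binding, and scanned fluorescence was regression-normalized. Binding z-scores use the random background probes as reference.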

[2] = tested on: LXRa:RXRa (NR concentration 270 nM, RXRa partner concentration 90 nM)
In short: as §1

[3] = tested on: LXRa homodimer (NR concentration 270 nM)
In short: as §1

[4] = tested on: LXRb:RXRa (NR concentration 270 nM, RXRa partner concentration 90 nM)
In short: as §1

[5] = tested on: LXRb homodimer (NR concentration 270 nM)
In short: as §1

[6] = tested on: PPARa:RXRa (NR concentration 270 nM, RXRa partner concentration 90 nM)
In short: as §1

[7] = tested on: PPARg:RXRa (NR concentration 180 nM, RXRa partner concentration 90 nM)
In short: as §1

[8] = tested on: PPARg:RXRa 270nM:90nM, anti-RXR (NR concentration 270 nM, RXRa partner concentration 90 nM)
In short: as §1

[9] = tested on: PPARg:RXRa 30nM:10nM, anti-RXR (NR concentration 30 nM, RXRa partner concentration 10 nM)
In short: as §1

[10] = tested on: PPARg:RXRa 90nM:30nM, anti-RXR (NR concentration 90 nM, RXRa partner concentration 30 nM)
In short: as §1

[11] = tested on: PPARg:RXRa DBDmut IVT, anti-RXR (DBD mutation: RXRa K156A/R161A, NR concentration 270 nM, RXRa partner concentration 90 nM)
In short: as §1

[12] = tested on: PPARg:RXRa IVT, anti-PPARg (NR concentration 270 nM, RXRa partner concentration 90 nM)
In short: as §1

[13] = tested on: PPARg DBDmut:RXRa IVT, anti-PPARg (DBD mutation: PPARg1 K132A/R137A, NR concentration 270 nM, RXRa partner concentration 90 nM)
In short: as §1

[14] = tested on: PPARg DBDmut IVT, anti-PPARg (DBD mutation: PPARg1 K132A/R137A, NR concentration 270 nM)
In short: as §1

[15] = tested on: PPARg homodimer (NR concentration 180 nM)
In short: as §1

[16] = tested on: PXR:RXRa (NR concentration 270 nM, RXRa partner concentration 90 nM)
In short: as §1

[17] = tested on: PXR homodimer (NR concentration 270 nM)
In short: as §1

[18] = tested on: RARa:RXR (NR concentration 270 nM, RXRa partner concentration 90 nM)
In short: as §1

[19] = tested on: RARa homodimer (NR concentration 270 nM)
In short: as §1

[20] = tested on: RARb:RXRa (NR concentration 270 nM, RXRa partner concentration 90 nM)
In short: as §1

Sequence	PBM binding z-score [1]	PBM binding z-score [2]	PBM binding z-score [3]	PBM binding z-score [4]	PBM binding z-score [5]	PBM binding z-score [6]	PBM binding z-score [7]	PBM binding z-score [8]	PBM binding z-score [9]	PBM binding z-score [10]	PBM binding z-score [11]	PBM binding z-score [12]	PBM binding z-score [13]	PBM binding z-score [14]	PBM binding z-score [15]	PBM binding z-score [16]	PBM binding z-score [17]	PBM binding z-score [18]	PBM binding z-score [19]	PBM binding z-score [20]
TCATATAGTTAAACAGGTGAAAGTCCGTAAGTTA	1.06	1.1	0.478	1.1	0.356	1.7	1.25	2.68	4.38	3.42	2.65	1.54	1.36	1.6	1.34	0.848	0.543	1.2	1.91	0.698
TAGCCTAGGTCATTGGGCCCGTATAGTACGCATC	4.15	3.59	0.962	2.9	0.67	3.84	2.27	2.57	0.517	1.74	1.78	3.02	0.545	-0.654	0.54	1.75	0.165	2	-0.326	3.74
CGTCCAAGGTCAGCAGGCCAGTGAAAGCGACGTG	4.9	3.41	-0.314	2.31	-0.659	4.69	2.86	3.35	0.155	1.84	2.35	2.56	-0.196	-0.403	1.55	2.26	-0.0334	3.14	0.266	5.01
GCTTGGAGATCAAGGTTAAGAAAGACTAAGCTAA	0.0543	0.942	-0.403	0.686	-1.08	1.57	0.135	0.864	0.225	0.671	-0.178	0.209	-0.0376	-0.611	0.0193	0.278	-0.313	1.12	-0.305	0.871
ATAAGTAGGTTAAGGGTCATTCAGGTTGGTTCGC	4.91	4.67	3.52	4.65	2.15	6.55	12	9.92	10.7	11.2	7.68	7.64	2.34	2.31	5.84	5.44	4.03	6.12	3	3.75
AGAATGAGGTTTTTAAGATCAGGGAATTGCGGTC	-0.295	-0.436	-0.308	-0.234	-0.216	0.0197	0.144	0.00452	0.119	-0.139	0.514	0.257	0.355	-0.0253	-0.582	-0.38	-0.508	-0.216	0.273	0.0304
TCTTGTAGATCACTAGAGGTTAAGAAAGTGCGCT	0.684	5.11	1.63	2.67	0.128	1.88	-0.00284	1.73	2.56	2.22	1.81	1.16	1.46	0.897	0.0426	3.04	0.56	1.74	0.205	1.03
AATACAGGGTCATCGTAGGCCAGAGTACGCACAG	7.52	6.07	2.44	4.7	1.5	5.73	6.55	6.09	2.58	4.87	2.76	4.32	1.59	1.19	1.96	4.94	0.48	4.82	0.854	4.37
CGTCCAAGGTCAGCAGGTCAGTGGAAGCGACGTG	5.74	3.85	0.538	2.96	-0.217	4.94	4.05	4.15	0.99	2.87	2.83	3.58	-0.161	-0.183	2.96	3.57	0.377	4.3	0.462	5.23
